Screens deposited in PubChem BioAssay by National Center for Advancing Translational Sciences (NCATS).
The list is not random: actives were taken first. Their share in the collection is about 1%.
KCNH2 WT inh: KCNH2 (human, wildtype) channel inhibition; 0.37% of 340,000 active; activity change, % at 1.84 µM; U2OS, BacMam KCNH2, thallium flux FluxOr; active compounds read low; AID 720551; Q12809;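 active = maximum activity change below -70%; inconclusive = maximum activity change between -70% and -50%; inactive = maximum activity change above -50%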; note: % is set by controls: 0 for no effect and ±100 for the full control effect
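U2OS cells transduced with wild-type KCNH2 virus are loaded with FluxOr dye for 45 min, and thallium flux is measured in kinetic reads before and after stimulation buffer. Rate constants are normalized to DMSO controls.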
TRPML1 inh: blocks the human TRPML1 channel; Q9GZU1; TRPML1-inducible cells, Ca2+ dye fluorescence, FDSS; active compounds read low; inhibition of EC80 agonist-evoked calcium signal; activity change, negative = inhibition, % (concentration not given with the values); 0.02% of 390,000 active; in the data active = activity change below about -50%; inconclusive = between about -30% and that limit;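 note: stimulus is agonist 54-4 at its EC80 concentration; % is set by controls: 0 for no effect and ±100 for the full control effect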
Target sequence (Q9GZU1 whole entry, looked up): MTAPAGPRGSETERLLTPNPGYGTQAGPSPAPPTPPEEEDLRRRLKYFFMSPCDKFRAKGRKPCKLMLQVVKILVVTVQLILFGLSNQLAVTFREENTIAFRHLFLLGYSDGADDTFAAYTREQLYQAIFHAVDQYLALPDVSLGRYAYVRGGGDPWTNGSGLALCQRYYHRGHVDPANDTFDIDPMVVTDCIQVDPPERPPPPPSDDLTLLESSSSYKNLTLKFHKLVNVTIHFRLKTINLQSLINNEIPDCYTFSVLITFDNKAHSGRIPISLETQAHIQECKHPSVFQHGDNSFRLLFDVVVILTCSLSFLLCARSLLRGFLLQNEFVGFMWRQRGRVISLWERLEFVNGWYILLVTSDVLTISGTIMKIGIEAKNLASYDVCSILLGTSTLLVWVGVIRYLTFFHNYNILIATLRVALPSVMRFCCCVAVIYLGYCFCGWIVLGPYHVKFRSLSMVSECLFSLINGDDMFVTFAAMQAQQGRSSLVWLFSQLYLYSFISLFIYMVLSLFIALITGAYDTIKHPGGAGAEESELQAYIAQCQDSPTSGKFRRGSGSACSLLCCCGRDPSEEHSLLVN
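Tet-induced TRPML1-DL cells loaded with Ca8 no-wash calcium dye were read kinetically on FDSS. Compound addition was followed by EC80 agonist 54-4 (4 uM final); inhibition was read over 110 s.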
TRPML1 ag: activates the human TRPML1 channel. AID 624414. activation, % (test concentration not listed). 0.12% of 410,000 active. TRPML1-expressing cells, Ca2+ dye fluorescence, FDSS; in the data active = activation above about 50%; inconclusive = mostly about 30% to 49%; note: 0% is about no effect
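Tet-induced TRPML1-DL cells, 1,500 per well, cultured overnight, were loaded with a no-wash Ca2+ dye for 45–90 min. Calcium fluorescence was recorded on the FDSS for 110 s after compound addition, before the EC80 agonist (4 uM 54-4) was added.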
KCNH2 3.1 block: KCNH2 3.1 (human) potassium channel inhibition. AID 720553. 0.95% of 340,000 active. activity change, % (tested at about 1.8 µM). U2OS KCNH2 3.1, thallium flux FluxOr; active compounds read low;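 active = maximum activity change below -70%; inconclusive = maximum activity change from -70% to -50%; inactive = maximum activity change above -50%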;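 note: thallium influx rate constant from kinetic fluorescence after stimulation buffer; % is set by controls: 0 for no effect and ±100 for the full control effect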
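Channel expression came from 3.1 mutant virus (1.77 x 10^8 /mL) applied to suspended U2OS cells for 4 h. Flux was tracked with FluxOr dye plus Red40 quencher, and kinetic rate constants normalized to controls.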
TSG101-PTAP inh: blocks PTAP/TSG101 interaction to inhibit HIV-1 budding. Q99816. Fluorescence polarization, FITC-PTAP peptide / Tsg101 binding. Potency, µM (top dose mostly 115 µM), for the others: at the highest dose activity change, negative = inhibition, usual class: inhibitors. 340,000 tested, under 10 active. AID 493005; active = well fitted inhibition curve with a large enough effect in the main read-out, with a control signal flat, not every such curve was filed as active; inconclusive = small, poorly fitted or top-dose-only effect, or effect the other way, or a change in a side signal; inactive = no such curve, though single readings can be large or run the other way; note: potency is the fitted concentration of half-maximal effect; % of control where 0% means no effect
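Tsg101 binding domain (10 uM final) was mixed with compound and a FITC-labeled PTAP peptide (50 nM final) in HEPES pH 7.5 buffer with NaCl, Tween 20, EDTA and TCEP; fluorescence polarization was read after 20 min at r.t.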
Glioma ERSR ind: induces the endoplasmic reticulum stress response in human glioma cells. Potency, µM, without a hit: at the highest dose activation, most hits filed as activators. AID 602332. U87-MG GRP78 promoter luciferase reporter, 16 h. 0.02% of 420,000 active; active = well fitted activation curve with a large enough effect; inconclusive = small, poorly fitted or top-dose-only effect; inactive = no such curve, though single readings can be large or run the other way; note: potency is the fitted concentration of half-maximal effect; series mostly up to about 76 µM; % of control where 0% means no effect; nearly all actives have a fitted effect of over 35% in size
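ERSR induction read as luciferase luminescence (Bright-Glo, 10 min at room temperature) in stably transfected human U87-MG glioma cells exposed to compounds for 16 h, using GRP78 as sensor.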
Starred values were filed as active, the others as inactive; ? = inconclusive; / = not tested or not shown.

SMILES	KCNH2 WT inh	TRPML1 inh	TRPML1 ag	KCNH2 3.1 block	TSG101-PTAP inh	Glioma ERSR ind
Cc1cc(=O)oc2c(CN3CCCC3)c(O)ccc12	/	/	/	2.7	0.1%	1.7%
CCOC(=O)[C@H]1[C@H]2COc3ccc(C)cc3[C@@H]2N2C(=O)c3cc(F)c(F)cc3NC(=O)[C@@]12C	-0.2	22.9	2.1	-14.1	-8.8%	-4.9%
COCc1c(C(=O)NC2CCCC2)cnn1-c1nccc(-c2cccs2)n1	/	/	/	/	/	1.1%
CCC(O)CNC(=O)c1cnn(-c2nccc(-c3cc(C)sc3C)n2)c1C1CC1 (stereo not drawn)	/	/	/	/	/	3.9%
COC(=O)c1sc(S(=O)(=O)N2CCCCC2)c(C(=O)OC)c1C	-0.7	-1.9	-0.2	-186.9*	-0.4%	-5.7%
Cc1ccc(CN2CCc3nnc(C(C)NC(=O)c4cc(F)ccc4F)n3CC2)o1 (stereo not drawn)	/	/	/	/	/	-5.5%
CCC(=O)Nc1cccc(SC)c1	0.0	-9.7	-0.5	-83.1*	-0.7%	-1.1%
CCCCn1c(N)c(N(CC(C)C)C(=O)COC(=O)c2ccccc2NCCO)c(=O)[nH]c1=O	-5.6	-4.9	-0.1	8.3	-4.5%	-1.5%
CN(C)c1ccc(C(=O)/C=C/c2ccc(Br)cc2)cc1	/	-2.7	1.6	2.5	9.0%	8.3%
O=C(CN1CCN(c2nc(-c3ccc(F)cc3)cs2)CC1)Nc1ccc2c(c1)OCO2	-0.8	4.0	0.4	-124.0*	-2.3%	-1.9%
O=C(c1cc(COc2c(F)cccc2F)on1)N1CCCCCC1	1.0	-0.7	-0.8	/	-0.2%	2.3%
COc1cc(-c2cc(C)c3c(OC)ccc(OC)c3n2)cc2c1OCCN(C(=O)C(C)c1n[nH]c(=O)c3ccccc13)C2 (stereo not drawn)	/	/	/	/	/	-4.7%
Cc1oc(-c2ccccc2NC(=O)c2ccsc2)nc1CN(C)Cc1ccc2c(c1)CCCN2C	/	/	/	/	/	4.1%
Cc1cc(Cn2cnc3c(cnn3C(C)(C)C)c2=O)ccc1F	/	-21.9	0.7	/	/	-0.5%
CCC(=O)N1CCN(c2ccc(NC(=O)c3cccs3)cc2)CC1	8.2	-8.7	-0.9	5.6	-4.2%	2.4%
CC(Oc1ccc(Cl)cc1)C(=O)N1CCN(C(=O)c2ccco2)CC1 (stereo not drawn)	-128.7*	88.3	-0.5	-163.7*	0.1%	-3.9%
CCC1CN(CC(=O)NC(C)CO)Cc2cc(OC)ccc2O1 (stereo not drawn)	/	/	/	/	/	-5.6%
COC(=O)CCC(=O)OC1(C)C(=O)C=C2C=C(C3CC3)N(CCCOC(C)C)C=C2C1=O (stereo not drawn)	-11.7	-10.7	-0.3	-86.0*	-1.9%	-3.5%
O=C(CCC1CCCCC1)NCCN1C2=NC[C@@H](Cc3ccccc3)N2C[C@H]1Cc1ccc(O)cc1	-116.4*	11.8	1.0	-98.7*	-3.6%	-5.0%
O=C([C@@H]1C[C@@H](Sc2nc3ccccc3[nH]2)CN1Cc1ccc(Cl)cc1)N1CCN(c2ccccc2F)CC1	/	/	/	/	/	-2.6%
CCOC(=O)CC(=O)CSc1nc2c(cc1C#N)CCCCCC2	-115.8*	-8.0	-0.3	-12.9	-6.3%	0.4%
CN1C(=O)/C(=C\c2ccc(N(C)C)cc2)OC1=S	-101.4*	-6.7	82.3*	-23.5	?	1.6%
COc1cccc(C2(CC(=O)N3CCCCC3CO)CC(=O)N(C)C2=O)c1 (stereo not drawn)	/	/	/	/	/	-1.4%
CN1C[C@@H]2C(c3ccc(C(F)(F)F)cc3)C3(c4cccnc4)CC2(C3)[C@H]1c1ccccc1 (stereo partly drawn)	-7.8	-3.7	-0.7	-84.8*	-0.7%	-4.1%
O=C(c1ccccc1)c1ccc(OCCCCN2CCCCC2)cc1	16.6	-7.0	0.2	-49.3	-5.0%	-1.4%
SMILES	KCNH2 WT inh	TRPML1 inh	TRPML1 ag	KCNH2 3.1 block	TSG101-PTAP inh	Glioma ERSR ind
O=C(CCCC(=O)N1CCN(c2ccc([N+](=O)[O-])cc2)CC1)c1ccccc1	-88.4*	4.7	2.5	-95.4*	1.4%	-4.2%
Cc1ccc(S(=O)(=O)N(CC(=O)N2CCOCC2)c2ccccc2F)cc1	-6.3	20.1	-0.5	-2.5	-4.8%	-3.4%
CCOC(=O)C1(CC2CCCCO2)CCN(Cc2cc3ccccc3[nH]2)CC1 (stereo not drawn)	15.0	1.6	94.9*	-23.2	4.2%	7.5%
CCOC(=O)c1cn(CC(=O)Nc2ccc(CC)cc2)nn1	-207.9*	89.6	-0.7	1.6	-6.4%	-0.3%
O=C1/C(=C\c2cc(Cl)c(O)c(Cl)c2)SC(=S)N1Cc1ccccc1	-36.6	-11.3	109.5*	-40.2	?	-1.4%
NC(=O)c1ccc(-n2nnnc2Oc2ccccc2)cc1	-10.7	-19.1	0.5	5.9	1.3%	-3.0%
COc1ccc(-n2ccnc2CN2CCCC(CO)(Cc3cccc(OC)c3)C2)cc1 (stereo not drawn)	11.4	-14.1	1.5	14.7	-5.6%	-3.7%
COc1cc(=O)n2c(c1C(=O)NCc1ccco1)CCN(C(=O)c1c(F)ccc(F)c1F)CC2	/	/	/	/	/	2.1%
COc1ccc2c(c1)[C@H]1[C@H](CO2)[C@H](c2ccccc2)[C@]2(C)C(=O)Nc3ccc(Br)cc3C(=O)N12	-6.4	-18.7	1.8	-85.5*	-0.8%	-1.9%
O=[N+]([O-])c1ccc(N2CCN(Cc3ccccc3)CC2)c(S(=O)(=O)N2CCOCC2)c1	-43.2	14.4	-0.4	-73.0*	0.6%	-6.2%
O=[N+]([O-])c1cc(C(F)(F)F)ccc1NC1CCN(Cc2ccccc2)CC1	-42.5	16.8	1.0	-86.4*	-1.9%	-2.9%
O=C(N/N=C/CCc1ccccc1)c1ccc(CN2c3cccc4cccc(c34)S2(=O)=O)cc1	17.5	19.9	0.9	-78.0*	0.5%	-7.8%
COc1ccc(N2CCN(CCNC(=O)Nc3ccc(C)c(Cl)c3)CC2)cc1	/	-23.1	0.0	-89.6*	-3.9%	-2.4%
Cc1oc(-c2ccccc2NC(=O)c2ccccc2)nc1CNC(=O)c1cccc(-n2cccn2)c1	/	/	/	/	/	-4.5%
CCN(CC)CCCN(C(=O)c1ccc(OC)cc1)c1nc(-c2ccc(OC)cc2)cs1	?	-3.3	0.4	-94.9*	2.0%	0.0%
CCCCCCn1c(=O)[nH]c2nc3cc(N)ccc3nc2c1=O	-36.4	-9.7	50.8*	-0.9	?	-1.1%
CCCN1CCC2(CC1)NC(C(=O)O)Cc1c2[nH]c2ccccc12 (stereo not drawn)	-5.4	7.1	0.6	-0.2	0.6%	0.0%
CCOC(=O)C1CCN(C(=O)c2ccccc2N(C)S(C)(=O)=O)CC1	-25.6	-9.6	0.4	-90.8*	-1.9%	-1.2%
